Test results as given in the supplement of paper PMC4962491.
± gives the standard deviation of the averaged measurements.

What follows are compounds tested on FaDu (assay: mitochondrial oxygen consumption rate normalised to cell number, Z score vs plate DMSO wells; higher = higher oxygen consumption (negative = OCR reduction)). Conditions: 0.4 µM; treatment time 24 h; assay medium: 5 mM glucose, 5 mM pyruvate, 4 mM glutamine.
Method: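 Secondary screen: FaDu cells were incubated 24 h with the top 130 primary hits at 0.08, 0.4, 2 or 10 uM. Mitochondrial-specific OCR (basal minus antimycin A) was measured on a Seahorse XF96 in medium with 5 mM glucose, 5 mM pyruvate and 4 mM glutamine and normalised to Hoechst cell number. OCR score = (OCR - mean of plate DMSO wells) / SD of plate DMSO wells. Three repeats.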
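Further: compound exposure in DMEM (4 mM L-glutamine, 5 mM glucose), antimycin A injected at 2 µM after the basal reading and its residual OCR subtracted from basal.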

| SMILES | mitochondrial oxygen consumption rate normalised |
| --- | --- |
| CC(C)NCC(O)COc1ccc(CC(N)=O)cc1 (stereo unspecified) | 0.806 ± 0.77 |
| CCCCC(CC)CN1CN(CC(CC)CCCC)CC(C)(N)C1 (stereo unspecified) | 0.568 ± 0.56 |
| CN(C)C(=O)C(CCN1CCC(O)(c2ccc(Cl)cc2)CC1)(c1ccccc1)c1ccccc1 | 0.616 ± 1.4 |
| CO[C@@]12[C@H](COC(N)=O)C3=C(C(=O)C(C)=C(N)C3=O)N1C[C@@H]1N[C@@H]12 | 1.96 ± 0.85 |
| S=c1[nH]cnc2nc[nH]c12 | 0.888 ± 1.4 |
| CCOC(=O)CCC(=O)O[C@H]1[C@H](O[C@@H]2[C@@H](C)[C@H](O[C@H]3C[C@@](C)(OC)[C@@H](O)[C@H](C)O3)[C@@H](C)C(=O)O[C@H](CC)[C@@](C)(O)[C@H](O)[C@@H](C)C(=O)[C@H](C)C[C@@]2(C)O)O[C@H](C)C[C@@H]1N(C)C | 0.83 ± 0.89 |
| CCc1cc(Cl)c(OC)c(C(=O)NC[C@@H]2CCCN2CC)c1O | 1.18 ± 0.45 |
| COc1c2occc2cc2ccc(=O)oc12 | 0.146 ± 0.75 |
| C[n+]1cc2c3c(ccc2c2ccc4cc5c(cc4c21)OCO5)OCO3 | 0.59 ± 0.68 |
| CN1[C@@H]2CC[C@H]1C[C@@H](OC(=O)c1c[nH]c3ccccc13)C2 | 1.48 ± 0.79 |

Same assay, conditions: 2 µM; treatment time 24 h; assay medium: 5 mM glucose, 5 mM pyruvate, 4 mM glutamine

| SMILES | mitochondrial oxygen consumption rate normalised |
| --- | --- |
| CCc1c2c(nc3ccc(OC(=O)N4CCC(N5CCCCC5)CC4)cc13)-c1cc3c(c(=O)n1C2)COC(=O)[C@]3(O)CC | 1.27 ± 0.31 |
| O=C(Nc1ccc([N+](=O)[O-])cc1Cl)c1cc(Cl)ccc1O | 0.259 ± 0.76 |
| C[n+]1c2cc(N)ccc2cc2ccc(N)cc21 | -5.7 ± 0.82 |
| COc1cccc2c1C(=O)c1c(O)c3c(c(O)c1C2=O)C[C@@](O)(C(=O)CO)C[C@@H]3O[C@H]1C[C@H](N)[C@@H](O)[C@H](C)O1 | 1.18 ± 1.4 |
| Cc1cc(=O)[nH]c(=S)[nH]1 | -1.08 ± 0.99 |
| Cc1cc(N)c2ccccc2[n+]1CCCCCCCCCC[n+]1c(C)cc(N)c2ccccc21 | -4.67 ± 2.1 |
| c1ccc2c(c1)CCCC2C1=NCCN1 (stereo unspecified) | -0.793 ± 1 |
| CC(COc1ccccc1)NC(C)C(O)c1ccc(O)cc1 (stereo unspecified) | 0.21 ± 1.1 |
| N=C(N)NC(=N)NCCc1ccccc1 | -0.479 ± 0.84 |
| CC(C(O)c1ccc(O)cc1)N1CCC(Cc2ccccc2)CC1 (stereo unspecified) | -0.938 ± 1.3 |
| COc1cc(O)c(C(=O)c2ccccc2)cc1S(=O)(=O)O | -0.346 ± 2.5 |
| Nc1nc(Cl)nc2c1ncn2[C@H]1C[C@H](O)[C@@H](CO)O1 [Cladribine] | 0.797 ± 2 |
| CN(C)CCCN1c2ccccc2CCc2ccccc21 | -0.981 ± 1.9 |
| COc1ccc2cc3[n+](cc2c1OC)CCc1cc2c(cc1-3)OCO2 | -6.29 ± 0.22 |
| Clc1ccc(COC(Cn2ccnc2)c2ccc(Cl)cc2Cl)cc1 (stereo unspecified) | 0.111 ± 1.5 |
| C[C@]12CC[C@@H]3c4ccc(O)cc4CC[C@H]3[C@@H]1CC[C@@H]2OC(=O)CCC1CCCC1 | 0.375 ± 0.83 |
| Oc1c(Cl)cc(Cl)c(Cl)c1Cc1c(O)c(Cl)cc(Cl)c1Cl | -2.48 ± 0.61 |
| NS(=O)(=O)c1cc2c(cc1Cl)N=CNS2(=O)=O | 0.0559 ± 1.2 |
| CC(C)NCC(O)COc1ccc(CC(N)=O)cc1 (stereo unspecified) | 0.178 ± 1 |
| CCCCC(CC)CN1CN(CC(CC)CCCC)CC(C)(N)C1 (stereo unspecified) | 0.773 ± 1.7 |
| CN(C)C(=O)C(CCN1CCC(O)(c2ccc(Cl)cc2)CC1)(c1ccccc1)c1ccccc1 | 0.593 ± 1.7 |
| CO[C@@]12[C@H](COC(N)=O)C3=C(C(=O)C(C)=C(N)C3=O)N1C[C@@H]1N[C@@H]12 | -1.73 ± 1.2 |
| S=c1[nH]cnc2nc[nH]c12 | -2.8 ± 1.2 |
| CCOC(=O)CCC(=O)O[C@H]1[C@H](O[C@@H]2[C@@H](C)[C@H](O[C@H]3C[C@@](C)(OC)[C@@H](O)[C@H](C)O3)[C@@H](C)C(=O)O[C@H](CC)[C@@](C)(O)[C@H](O)[C@@H](C)C(=O)[C@H](C)C[C@@]2(C)O)O[C@H](C)C[C@@H]1N(C)C | -0.161 ± 1.9 |
| CCc1cc(Cl)c(OC)c(C(=O)NC[C@@H]2CCCN2CC)c1O | 0.712 ± 2.1 |
| COc1c2occc2cc2ccc(=O)oc12 | -0.807 ± 2.3 |
| C[n+]1cc2c3c(ccc2c2ccc4cc5c(cc4c21)OCO5)OCO3 | -0.66 ± 2.1 |
| CN1[C@@H]2CC[C@H]1C[C@@H](OC(=O)c1c[nH]c3ccccc13)C2 | -0.138 ± 1.6 |

Same assay, conditions: 10 µM; treatment time 24 h; assay medium: 5 mM glucose, 5 mM pyruvate, 4 mM glutamine

| SMILES | mitochondrial oxygen consumption rate normalised |
| --- | --- |
| CCc1c2c(nc3ccc(OC(=O)N4CCC(N5CCCCC5)CC4)cc13)-c1cc3c(c(=O)n1C2)COC(=O)[C@]3(O)CC | -4.72 ± 1 |
| O=C(Nc1ccc([N+](=O)[O-])cc1Cl)c1cc(Cl)ccc1O | -12.5 ± 0.17 |
| C[n+]1c2cc(N)ccc2cc2ccc(N)cc21 | -12.3 ± 0.21 |
| COc1cccc2c1C(=O)c1c(O)c3c(c(O)c1C2=O)C[C@@](O)(C(=O)CO)C[C@@H]3O[C@H]1C[C@H](N)[C@@H](O)[C@H](C)O1 | 1.58 ± 2.4 |
| Cc1cc(=O)[nH]c(=S)[nH]1 | 0.503 ± 0.66 |
| Cc1cc(N)c2ccccc2[n+]1CCCCCCCCCC[n+]1c(C)cc(N)c2ccccc21 | -7.52 ± 1.4 |
| c1ccc2c(c1)CCCC2C1=NCCN1 (stereo unspecified) | -0.259 ± 1 |
| CC(COc1ccccc1)NC(C)C(O)c1ccc(O)cc1 (stereo unspecified) | 0.099 ± 1 |
| N=C(N)NC(=N)NCCc1ccccc1 | -5.11 ± 1.6 |
| CC(C(O)c1ccc(O)cc1)N1CCC(Cc2ccccc2)CC1 (stereo unspecified) | 0.802 ± 0.91 |
| COc1cc(O)c(C(=O)c2ccccc2)cc1S(=O)(=O)O | -1.77 ± 1 |
| Nc1nc(Cl)nc2c1ncn2[C@H]1C[C@H](O)[C@@H](CO)O1 [Cladribine] | -0.553 ± 2.5 |
| CN(C)CCCN1c2ccccc2CCc2ccccc21 | -0.576 ± 1.4 |
| COc1ccc2cc3[n+](cc2c1OC)CCc1cc2c(cc1-3)OCO2 | -13.55 ± 0.13 |
| Clc1ccc(COC(Cn2ccnc2)c2ccc(Cl)cc2Cl)cc1 (stereo unspecified) | -4.62 ± 1.4 |
| C[C@]12CC[C@@H]3c4ccc(O)cc4CC[C@H]3[C@@H]1CC[C@@H]2OC(=O)CCC1CCCC1 | -0.125 ± 1.5 |
| Oc1c(Cl)cc(Cl)c(Cl)c1Cc1c(O)c(Cl)cc(Cl)c1Cl | -13.3 ± 0.45 |
| NS(=O)(=O)c1cc2c(cc1Cl)N=CNS2(=O)=O | 0.507 ± 1.1 |
| CC(C)NCC(O)COc1ccc(CC(N)=O)cc1 (stereo unspecified) | -0.73 ± 1.5 |
| CCCCC(CC)CN1CN(CC(CC)CCCC)CC(C)(N)C1 (stereo unspecified) | -5.24 ± 1.7 |
| CN(C)C(=O)C(CCN1CCC(O)(c2ccc(Cl)cc2)CC1)(c1ccccc1)c1ccccc1 | -0.932 ± 1.7 |
| CO[C@@]12[C@H](COC(N)=O)C3=C(C(=O)C(C)=C(N)C3=O)N1C[C@@H]1N[C@@H]12 | -3.99 ± 1.3 |
| S=c1[nH]cnc2nc[nH]c12 | -2.54 ± 0.98 |
| CCOC(=O)CCC(=O)O[C@H]1[C@H](O[C@@H]2[C@@H](C)[C@H](O[C@H]3C[C@@](C)(OC)[C@@H](O)[C@H](C)O3)[C@@H](C)C(=O)O[C@H](CC)[C@@](C)(O)[C@H](O)[C@@H](C)C(=O)[C@H](C)C[C@@]2(C)O)O[C@H](C)C[C@@H]1N(C)C | 1.22 ± 0.77 |
| CCc1cc(Cl)c(OC)c(C(=O)NC[C@@H]2CCCN2CC)c1O | 0.556 ± 2.2 |
| COc1c2occc2cc2ccc(=O)oc12 | -1.8 ± 2.2 |
| C[n+]1cc2c3c(ccc2c2ccc4cc5c(cc4c21)OCO5)OCO3 | -3.47 ± 3.3 |
| CN1[C@@H]2CC[C@H]1C[C@@H](OC(=O)c1c[nH]c3ccccc13)C2 | -1.06 ± 2.5 |
